In all, about 370,000 compounds went through this assay and about 4,700 (1.3%) were called active.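 The calls were made as follows: active = inhibition above the plate cutoff, the mean of all test compounds on that plate plus 3 SD (cut at about 35% in these data); inactive = the rest.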 The list comes from a sample in which actives are over-represented; it also holds similar structures and randomly drawn compounds.

This test can be described thus: binders of r(CAG) RNA repeats, primary screen, biochemical, fluorescence (AID 651821).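 Also: 0% = DMSO alone and 100% = 100 µM mitoxantrone as full dye displacement; higher means more dye released from RNA so lower well fluorescence.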 As to conditions: r(CAG) RNA repeat, TO-PRO-1 dye displacement fluorescence; at 3 µM; hits give high values.
What is called inhibition is the change of the read-out against control, counted positive when it falls. On to `O=C(Nc1ccc(S(=O)(=O)Nc2ncccn2)cc1)c1cncc(Br)c1`, for which the inhibition was -0.76% (inactive).

As for `O=C(NCC1COc2ccccc2O1)c1ccc(NC(=O)c2cc(F)ccc2F)cc1` (stereo not given), the inhibition is 4.71% (inactive).

In the case of `CC(C)C[C@H](NC(=O)CC1CCCC1)C(=O)N1CCC[C@H]1C(=O)NCc1ccccc1`, the inhibition was -2.39% (inactive).

In the case of `CC[C@H](C)[C@H]1CNC(=O)C(=O)N1CC1CCN(CCc2ccc(OC)c(OC)c2)CC1`, the inhibition was 3.94% (inactive).

Consider `COC(=O)[C@]12C[C@H](CC(=O)N3CCOCC3)C(=O)N(Cc3ccc(Cl)cc3Cl)C1=C[C@H](C(C)C)O[C@@H]2C1CC1`, for which the inhibition is 4.69% (inactive).

For `CCSc1nnc(SCC(=O)NNC(=O)c2ccccc2F)s1`, the inhibition is 1.18% (inactive).

As to `CC(OC(=O)c1ccccc1N1C(=O)C2C3CCC(C3)C2C1=O)C(=O)c1ccccc1` (stereo not given), the inhibition was -4.3% (inactive).

Turning to `CC(C)CNc1cccc2c1S(=O)(=O)N[C@H](CC(C)C)CO2`, the inhibition was -1.29% (inactive).

`Cc1ccc(Cn2cc(CN3[C@@H](CC(C)C)COc4ccc(Cl)cc4S3(=O)=O)nn2)cc1`: the inhibition is 2.98% (inactive).

`C=CCN1C(=O)[C@H](CC(=O)N2CCN(C(=O)OCC)CC2)[C@@]2(C(=O)OCC)CCCC=C12`: the inhibition was 0.1% (inactive).

Take `C=CCSc1nsc(NC(=O)Nc2cccc(C(C)=O)c2)n1`: the inhibition was 60.2% (active).

For `CCCCN1C(=O)/C(=C2/C=CC=CN2C)SC1=S`, the inhibition is -1.7% (inactive).

Take `Cc1ccc(Cc2nnc(SCC(=O)Nc3ccccc3C)[nH]c2=O)cc1`: the inhibition was 15.2% (inactive).

As for `C/C(=N/OC(=O)c1ccc(Br)cc1)c1ccc(C)cc1`, the inhibition is -2.66% (inactive).

Consider `Cc1ccc(S(=O)(=O)N2[C@@H](c3ccccc3F)C(C(=O)O)=CC[C@H]2c2ccc(Cl)cc2)cc1`, for which the inhibition was 60.2% (active).

Consider `COc1ccccc1C(=O)N1O[C@]23C=C[C@]14C[C@@H](O)CC[C@]4(C)C2CC[C@]1(C)[C@@H]([C@H](C)/C=C/[C@H](C)C(C)C)CC[C@H]13` (stereo not given in full), for which the inhibition was 4.71% (inactive).

Take `Cc1cc(NS(=O)(=O)c2ccc(NC(=S)NC(=O)c3ccc(F)cc3Cl)cc2)no1`: the inhibition is 33.1% (inactive).

In the case of `O=C(NC(=S)Nc1ncccn1)c1ccccc1Br`, the inhibition was -2.07% (inactive).

As to `COc1ccc(/C=C(/NC(=O)c2ccccc2)C(=O)Nc2cccc(C(=O)O)c2)cc1`, the inhibition was 6.11% (inactive).

Turning to `CC(C)OC(=O)c1ccc(COc2ccc3ccc(=O)oc3c2)o1`, the inhibition is -0.52% (inactive).

With `Cc1ccc(CNC(=O)Nc2nnc([C@H]3C[C@H](O)[C@@H](CO)O3)s2)cc1`, the inhibition is 6.41% (inactive).

In the case of `O=C(O)C1CCCN1S(=O)(=O)c1ccc(Br)cc1` (stereo not given), the inhibition is -0.5% (inactive).

On to `O=C(CCCCCN1C(=O)C2C3C=CC(C3)C2C1=O)Nc1ccccn1` (stereo not given), for which the inhibition is 1.49% (inactive).

Turning to `Cc1ccc(S(=O)(=O)N(C)CC(=O)NCCc2c[nH]c3ccccc23)cc1`, the inhibition was 0.8% (inactive).

As to `COc1cc(/C=C/C(=O)OCC(=O)NC(=O)NCc2ccccc2)ccc1OCC#N`, the inhibition was -3.56% (inactive).

For the compound `O=C(CN1CCN(C(=O)c2ccco2)CC1)Nc1ccc2c(c1)OCO2`, the inhibition was 0.64% (inactive).

For the compound `COC(=O)C1=C(C)N(Cc2ccc(C(F)(F)F)cc2)C(=NCc2ccc(C(F)(F)F)cc2)NC1c1cccc(Cl)c1` (stereo not given), the inhibition is 2.08% (inactive).

Regarding `CCOc1ccccc1-n1c(SCC(=O)N2CCCC2)nnc1-c1ccoc1C`, the inhibition is -6.11% (inactive).

For `Cc1ccc(Cn2cc(CN3[C@@H](C)COc4cc(Br)ccc4S3(=O)=O)nn2)cc1`, the inhibition was 3.68% (inactive).

With `COc1cc(C2CC(=O)N3CN(Cc4ccccc4)CSC3=C2C#N)ccc1OCc1ccccc1` (stereo not given), the inhibition is 51.3% (active).

As to `CC(=O)c1ccc(NC(=O)c2cc(-c3cccs3)on2)cc1`, the inhibition was -1.84% (inactive).

Turning to `CCSc1nsc(NC(=O)Nc2cccc(C(C)=O)c2)n1`, the inhibition is 62.7% (active).

In the case of `O=S(=O)(NC(=S)Nc1ccccc1)c1ccc(F)cc1`, the inhibition is 1.19% (inactive).

As for `COc1cccc(N2CCN(CC(=O)N(C)Cc3ccc(F)cc3)CC2)c1`, the inhibition is -1.77% (inactive).

As to `Cc1ccc(NC(=O)CC2S/C(=N/N=C3\CCCc4ccccc43)NC2=O)cc1` (stereo not given), the inhibition is 42.2% (active).

As for `Nc1[nH]c(C(=O)c2ccccc2)c(-c2ccc(Cl)cc2Cl)c1C(=O)c1ccccc1`, the inhibition is 5.66% (inactive).

In the case of `CC(=O)N1CCCN(C2=Nc3ccccc3Sc3ccccc32)CC1`, the inhibition was -1.49% (inactive).

As to `C[C@@H]1CN([C@H](C)CO)C(=O)CCCn2cc(nn2)CO[C@H]1CN(C)C(=O)Nc1ccc(N2CCCCC2)cc1`, the inhibition was 9.11% (inactive).

Take `CC(=O)N1CCc2cc(S(=O)(=O)NCCC(=O)N3CCCC3)ccc21`: the inhibition is 0.89% (inactive).

Regarding `COc1ccc(CSc2nnc(SCC(=O)Nc3ccccc3C(F)(F)F)s2)cc1`, the inhibition is 0.71% (inactive).

`Cc1ccc(OCC(=O)Nc2ccc(C(=O)O)cc2NC(=O)COc2ccc(C)c(C)c2)cc1C`: the inhibition was 19.4% (inactive).

In the case of `O=c1oc(-c2ccccc2NS(=O)(=O)c2ccc(Cl)cc2)nc2ccccc12`, the inhibition was 39.1% (active).

Regarding `COc1cccc(CNC(=O)[C@H]2CCCN2C(=O)[C@H]2CCCN2C(=O)C2CCCCC2)c1`, the inhibition is 1.57% (inactive).

`CCOC(=O)N1CCN(C(=O)C[C@@H]2C(=O)N(CCc3ccc(Cl)cc3)C3=CCCC[C@]32C(=O)OCC)CC1`: the inhibition was 3.44% (inactive).

For the compound `COC(=O)c1ccc(C(NC(=O)OCc2ccccc2)/C(F)=C/[C@@H](C)C(=O)O)cc1` (stereo not given in full), the inhibition was 7.38% (inactive).

On to `CCn1cc(/C=C(\NC(=O)c2ccc(C)cc2)C(=O)NCCN2CCOCC2)c2ccccc21`, for which the inhibition was -0.63% (inactive).

Turning to `N#Cc1ccc(OC[C@@H](O)CN2CCC(C(O)(c3ccccc3)c3ccccc3)CC2)c(F)c1`, the inhibition was -3.22% (inactive).

As for `N#Cc1c(NC(=O)C2CC(Cl)=CCC2C(=O)O)sc2c1CCCCC2` (stereo not given), the inhibition was 42.8% (active).

For the compound `CCOC(=O)c1c(NC(=O)C2CC=CCC2C(=O)O)sc(C)c1CC` (stereo not given), the inhibition was 34.6% (active).

`COc1ccc(SSc2ccc(OC)cc2C(=O)O)c(C(=O)O)c1`: the inhibition was 2.51% (inactive).

Regarding `COCCCNC(=O)C[C@H]1C[C@@]2(C(=O)OC)C(=C[C@H](C(C)(C)C)O[C@@H]2C)N(Cc2ccc(Cl)cc2Cl)C1=O`, the inhibition was 1.45% (inactive).

In the case of `CN(Cc1ccccc1)S(=O)(=O)c1nnc(NC(=O)c2ccccc2F)s1`, the inhibition was 54.3% (active).

Consider `COc1ccc(-n2c(SCC(=O)Nc3ccc(C)c(Cl)c3)nc3ccccc3c2=O)cc1`, for which the inhibition is 16.1% (inactive).

`Cc1ccc(Nc2nc(CSc3nnnn3-c3ccccc3)cc(=O)[nH]2)cc1`: the inhibition is 46.6% (active).

For `Cc1ccccc1S(=O)(=O)N1[C@@H](c2cccc(Cl)c2)C(C(=O)O)=CC[C@H]1c1ccc(Cl)cc1`, the inhibition is 81.4% (active).

As for `COc1ccc(OCCCC(=O)Nc2nnc(C3CCCO3)s2)cc1` (stereo not given), the inhibition was -2.42% (inactive).

For the compound `COc1ccc(OC)c(S(=O)(=O)Nc2ccccc2F)c1`, the inhibition is -3.01% (inactive).

For the compound `COC(=O)c1ccc(CSc2nnc(NC(C)C)s2)cc1`, the inhibition is -4.56% (inactive).

`COC(=O)C1=C(C)N(Cc2cccc(C(F)(F)F)c2)C(=NCc2ccccc2)NC1c1ccc(Cl)cc1` (stereo not given): the inhibition is 6.45% (inactive).

For the compound `CCn1c(SCC(=O)N/N=C/c2ccccc2OCC(=O)O)nnc1-c1ccc(C(C)(C)C)cc1`, the inhibition is 18.1% (inactive).

For `COC(=O)c1cccc(Cn2ccc3ccc(-c4ccc5ccn(C(=O)C6CCCCC6)c5c4)cc32)c1`, the inhibition was 12.2% (inactive).

Take `Cc1ccc(CSc2nsc(C)c2C#N)cc1`: the inhibition was -2.07% (inactive).

Regarding `COc1cccc(-c2coc3cc4oc(=O)c(CC(=O)O)c(C)c4cc23)c1`, the inhibition was 46.5% (active).

`N#Cc1ccc(C(C(=O)NCc2ccccc2)n2c(=O)c(-c3ccco3)nc3ccccc32)cc1` (stereo not given): the inhibition was 38.9% (active).

As to `CCCCOCCCNC(=O)C[C@H]1C[C@@]2(C(=O)OC)C(=C[C@H](COCc3ccccc3)O[C@@H]2C)N(Cc2cccc3ccccc23)C1=O`, the inhibition was 4.81% (inactive).

As for `O=C(Nc1nc(-c2ccco2)c(-c2ccco2)s1)c1ccco1`, the inhibition was 70.5% (active).

Consider `CC1CCN(S(=O)(=O)c2nnc(NC(=O)COc3ccccc3F)s2)CC1`, for which the inhibition was 8.39% (inactive).

On to `NS(=O)(=O)c1ccc(CNC(=S)NC(=O)c2ccco2)cc1`, for which the inhibition is 0.4% (inactive).

Take `CC(C)NC(=O)c1ccc(Sc2ccccc2)c([N+](=O)[O-])c1`: the inhibition is -3.38% (inactive).

`CCOC(=O)[C@]12CCCC=C1N(Cc1ccc(OC)cc1)C(=O)[C@@H]2CC(=O)N1CCOCC1`: the inhibition is -1.51% (inactive).

As for `O=C(c1ccc2c(c1)OCO2)N1CCNc2ccccc2C1`, the inhibition was 2.38% (inactive).

For `COc1ccc(OC)c(NC(=O)CSc2nc(-c3ccccc3)cc(=O)[nH]2)c1`, the inhibition is 37.5% (active).

`Cc1ccccc1Nc1nc(N)nc(COC(=O)CCC(=O)c2ccc(F)cc2)n1`: the inhibition is 0.17% (inactive).

With `COC(=O)[C@]1(Cc2ccccc2)NC=C(C(=O)c2ccccc2)[C@@H]1c1cccc(OC)c1`, the inhibition is 4.57% (inactive).

For the compound `O=C(Nc1cc(S(=O)(=O)Nc2ccc(Cl)cc2)ccc1O)c1ccc(F)cc1F`, the inhibition is 22.4% (inactive).

On to `CCc1nnc(NS(=O)(=O)c2ccc(NC(=S)NC(=O)c3cccs3)cc2)s1`, for which the inhibition was 59% (active).

As to `COc1ccc(CCNC(=O)CSc2nc3c([nH]2)c(=O)n(C)c(=O)n3C)cc1`, the inhibition was 1.31% (inactive).

With `CC(C)CC(=O)N/C(N)=N/c1nc2ccccc2s1`, the inhibition is 0.1% (inactive).

In the case of `Cc1c(C)c2c(OCC(=O)NCCCO)cc3c(c2oc1=O)CCC(C)(C)O3`, the inhibition is -6.81% (inactive).

Take `CC(C(=O)Nc1ccc(O)c(C(=O)O)c1)N1C(=O)/C(=C/c2cccs2)SC1=S` (stereo not given): the inhibition was 87.5% (active).

The values are drawn from PubChem BioAssay AID651821 (The Scripps Research Institute Molecular Screening Center, 2012).
